This is one part of a sample in which hits are shown more often than they occur.
Vaccinia pol inh: inhibitors of vaccinia virus processive DNA synthesis (E9 polymerase) | actives 0.94% (n = 46,000) | in vitro processive DNA synthesis, absorbance read-out; stronger effect = lower value | normalized absorbance, % (test concentration not listed); in the data active = normalized absorbance mostly below about 85%, no sharp cut-off; inactive = mostly above about 86%
Numbers without * were called inactive.

What do the screens show for `CC1=C(C(=O)O)N2C(=O)[C@@H](NC(=O)[C@H](N)c3ccc(O)cc3)[C@H]2SC1`?
Vaccinia pol inh: 100

What do the screens show for `O=C(NCCCN1CCCCC1)c1ccc2nc(N3CCCCC3)sc2c1`?
Vaccinia pol inh: 97

How did COc1ccc(C2C(Oc3ccc(Cl)cc3C)C(=O)N2c2ccc(C)c(C)c2)cc1OC (stereo not given) do in these assays?
Vaccinia pol inh: 100

Results for O=C1Nc2ccc(S(=O)(=O)N(CCO)CCO)c3cccc1c23 ?
Vaccinia pol inh: 100

How did COC(=O)c1ccc2nc(NC(=O)C(C)C)sc2c1 do in these assays?
Vaccinia pol inh: 101

Results for O=C(Nc1ccc(Cl)cc1)c1cccnc1C(=O)O ?
Vaccinia pol inh: 93

What do the screens show for `CC1CCCCN1CCCNC(=O)c1cc2c(s1)-c1ccc(Cl)cc1SC2` (stereo not given)?
Vaccinia pol inh: 69*

How did CCCCn1c(CNC(=O)c2ccc(OC)cc2)nnc1SC do in these assays?
Vaccinia pol inh: 102

Results for N#CC1=C(SCc2ccccc2)SC(c2ccccc2O)NC1=O (stereo not given) ?
Vaccinia pol inh: 50*

What do the screens show for `CC(=O)n1c2ccc(C)cc2c2nc3ccccc3nc21`?
Vaccinia pol inh: 93

Results for COc1ccc(/C=C/C(=O)C2=C(O)c3ccccc3C2=O)cc1 ?
Vaccinia pol inh: 79

What do the screens show for `CCn1c2ccccc2c2cc(CNCCc3ccc(Cl)cc3)ccc21`?
Vaccinia pol inh: 99

What do the screens show for `CCOC(=O)N1CCN(c2cc(NCCC(=O)O)c3c4c(onc24)-c2ccccc2C3=O)CC1`?
Vaccinia pol inh: 70*

Results for S=c1[nH]n(Cc2ccccc2)c(=NCc2ccccc2)s1 ?
Vaccinia pol inh: 101

How did CC(C)(C)NC(=O)N1CCN(c2cc(C(F)(F)F)ccn2)CC1 do in these assays?
Vaccinia pol inh: 78*

Results for COC(=O)c1ccc(/C=C2/SC(=Nc3cccnc3)NC2=O)cc1 ?
Vaccinia pol inh: 100

What do the screens show for `O=c1n(CCCN2CCN(c3cccc(Cl)c3)CC2)nc2ccccn12`?
Vaccinia pol inh: 15*

What do the screens show for `CCOC(=O)c1cc(-c2ccccc2)n(CCCC(=O)N2CCCCC2)c1C`?
Vaccinia pol inh: 92

What do the screens show for `C=CCc1cccc2cc(C(=O)Nc3cccc(OC)c3)c(=O)oc12`?
Vaccinia pol inh: 99

What do the screens show for `Nc1nc2ccc(S(N)(=O)=O)cc2s1`?
Vaccinia pol inh: 100

How did CC1CCCCN1C(=O)CSc1ccc2ccccc2c1 (stereo not given) do in these assays?
Vaccinia pol inh: 73*

How did CCCC(C(=O)O)N1C(=O)/C(=C/c2ccccc2Cl)SC1=S (stereo not given) do in these assays?
Vaccinia pol inh: 56*

What do the screens show for `O=C(O)CCc1nc2sc3c(c2c(=O)[nH]1)CCCC3`?
Vaccinia pol inh: 98

How did CN1C(=O)c2ccccc2Sc2ccc(C(=O)O)cc21 do in these assays?
Vaccinia pol inh: 97

What do the screens show for `O=C(c1ccc2c(c1)N(Cc1ccc(F)cc1)CCS2)N1CCCCC1`?
Vaccinia pol inh: 89

How did O=C(NCCC1=CCCCC1)c1cc2c(s1)-c1ccccc1SC2 do in these assays?
Vaccinia pol inh: 94

How did COc1ccc(-c2cc(=Nc3ccc(C)cc3C)c3cc(O)ccc3o2)cc1 do in these assays?
Vaccinia pol inh: 100

What do the screens show for `CCOC(=O)c1ccc(NC(=O)c2ccc(Cl)cc2)cc1`?
Vaccinia pol inh: 99

Results for COc1cc(/C=C/C(=O)N2CCC(C)CC2)ccc1OCc1ccccc1 ?
Vaccinia pol inh: 100

Results for COc1ccc2c(c1)c1c3n2CCNC3CCC1 (stereo not given) ?
Vaccinia pol inh: 92

Results for CC(Oc1ccc(F)cc1)C(=O)NCc1ccncc1 (stereo not given) ?
Vaccinia pol inh: 106

How did O=C(COc1cc(O)c2c(=O)cc(-c3ccccc3)oc2c1)c1ccccc1 do in these assays?
Vaccinia pol inh: 100

Results for COc1ccc(Cc2nc(-c3ccc(Br)cc3)no2)cc1 ?
Vaccinia pol inh: 94

How did CC[C@@]1(O)C[C@H](OC2CC(N(C)C)C(OC3CC(O)C(OC4CCC(=O)C(C)O4)C(C)O3)C(C)O2)c2c(cc3c(c2O)C(=O)c2c(O)cccc2C3=O)[C@H]1C(=O)OC (stereo not given in full) do in these assays?
Vaccinia pol inh: 38*

What do the screens show for `N#CC1=C(N=Cc2cc(Cl)cc(Cl)c2O)CCC1`?
Vaccinia pol inh: 83*

Results for Cc1ccccc1-c1nnc(NC(=O)C(C)SC2=NCCS2)s1 (stereo not given) ?
Vaccinia pol inh: 99

How did c1ccc(-c2nnc(-c3ccccc3)o2)cc1 do in these assays?
Vaccinia pol inh: 99

Results for CCCOc1ccc2c(-c3ccccc3)cc(=O)oc2c1 ?
Vaccinia pol inh: 100

What do the screens show for `NS(=O)(=O)c1ccc2c3c(cccc13)C(=O)N2`?
Vaccinia pol inh: 96

What do the screens show for `Cc1ccc(C)n1C(CC(=O)O)c1ccc(C#N)cc1` (stereo not given)?
Vaccinia pol inh: 106

Results for O=C1OC(c2ccccc2)OC(=O)C1=C/C=C/c1ccccc1 (stereo not given) ?
Vaccinia pol inh: 100

What do the screens show for `COc1ccc(C=Nc2ccccc2)cc1`?
Vaccinia pol inh: 101

What do the screens show for `O=C(NCc1ccccc1)c1cc2c(s1)-c1ccccc1SC2`?
Vaccinia pol inh: 103

Results for O=C1CCCC/C1=C\Nc1nc(-c2ccccc2)cs1 ?
Vaccinia pol inh: 99

What do the screens show for `CCN1CCCC1CNC(=O)c1noc2c1COc1ccc(C)cc1-2` (stereo not given)?
Vaccinia pol inh: 63*

Results for COc1ccc2c(C#N)c3ccccn3c2c1 ?
Vaccinia pol inh: 72*

What do the screens show for `N#Cc1ccc(OC(=O)Cn2c(C(F)(F)F)nc3ccccc32)cc1`?
Vaccinia pol inh: 114

Results for CCN(Cc1ccccc1)c1ccc(/C=N/n2cnnc2)cc1 ?
Vaccinia pol inh: 104

Results for COC(=O)CSC1=C(C#N)C(=O)NC(c2ccccc2O)S1 (stereo not given) ?
Vaccinia pol inh: 91

What do the screens show for `CN1C(=O)/C(=C/c2ccccc2Cl)Sc2ccc(C(=O)O)cc21`?
Vaccinia pol inh: 46*

How did CC[C@@]1(O)C[C@H](O[C@H]2C[C@H](N(C)C)[C@H](O)[C@H](C)O2)c2c(cc3c(c2O)C(=O)c2c(O)cccc2C3=O)[C@H]1C(=O)OC do in these assays?
Vaccinia pol inh: 8.9*

Results for COC(=O)c1ccc(Nc2ccccc2)cc1 ?
Vaccinia pol inh: 102

What do the screens show for `Cc1ccc(-n2cnc3cc(NC(=O)c4ccccc4)ccc32)cc1`?
Vaccinia pol inh: 100

What do the screens show for `CC1CCCCN1c1nc(-c2ccccc2O)nc2ccccc12` (stereo not given)?
Vaccinia pol inh: 100

Results for COc1ccc2cc3cc(C(=O)NCCC4=CCCCC4)sc3nc2c1 ?
Vaccinia pol inh: 103

Results for COc1ccc2cc3cc(C(=O)NCCCN4CCCCCC4)oc3nc2c1 ?
Vaccinia pol inh: 63*

How did O=C(O)C1C2CC=CC2c2cc(Cl)cc3c2N1CC1CC=CC31 (stereo not given) do in these assays?
Vaccinia pol inh: 100

What do the screens show for `O=C(O)c1cc(-c2cccs2)nc2ccccc12`?
Vaccinia pol inh: 91

What do the screens show for `CCN1CCN(C(=O)c2ccccc2F)CC1`?
Vaccinia pol inh: 90

Results for COc1ccc2c(c1)c1nc(N(C)C)nc3c1n2CCN3C ?
Vaccinia pol inh: 11*

How did COc1ccc2c(=O)c(-c3ccc4c(c3)OCCO4)coc2c1 do in these assays?
Vaccinia pol inh: 94

How did Nc1ccccc1-c1nnc(-c2ccc(-c3ccccc3)cc2)o1 do in these assays?
Vaccinia pol inh: 66*

How did CC1(C)CC(=O)C2=C(C1)N(c1ncn[nH]1)C(N)=C(C#N)C2c1ccsc1 (stereo not given) do in these assays?
Vaccinia pol inh: 100
